A short description of assay [1]: qHTS assay to identify small molecule antagonists of the estrogen receptor alpha (ER-alpha) signaling pathway using the BG1 cell line in the presence of 0.1 nM 17-beta-estradiol - cell viability counter screen (AID 1259241). Note: nearly all actives have a fitted effect of over 40% in size. An outline of the steps: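 Live-cell protease activity (CellTiter-Fluor fluorescence, 30 min) was read in the same wells after VM7Luc4E2 cells had been exposed to compounds with 0.1 nM 17beta-estradiol for 22 hr at 37C.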
On the technique in general: In qHTS, concentration-response curves come from the screen itself.

The nature of assay [2]: qHTS assay to identify small molecule antagonists of the androgen receptor (AR) signaling pathway using the MDA cell line in the presence of 0.5 nM R1881 - cell viability counter screen (AID 1259242). Note: nearly all actives have a fitted effect of over 45% in size. In outline:
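Counter screen for cytotoxicity run in the same wells as the AR antagonist reporter screen: MDA-kb2 cells were treated 16 hr with test compounds and 0.5 nM R1881, then live-cell protease activity was measured by fluorescence.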

A short description of assay [3]: qHTS assay to identify small molecule HDAC inhibitors (AID 1259364). Note: top concentration of the series differs between compounds; nearly all actives have a fitted effect of over 45% in size. In outline:
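Luminescence from a cell-permeant luminogenic class I/II HDAC substrate reports endogenous deacetylase activity in intact HCT-116 cells treated with compounds for 2 h.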

A short description of assay [4]: qHTS assay to identify small molecule HDAC inhibitors - cell viability counter screen (AID 1259365). Note: series mostly up to about 92 µM; nearly all actives have a fitted effect of over 50% in size. An outline of the steps:
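HCT-116 (wild type), 1,500 cells/well, overnight 37C/5% CO2; compound in DMSO 2hr; CellTiter-Glo 30min RT; luminescence read.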

Assay [5] in a line: qHTS assay to identify small molecule antagonists of the sonic hedgehog signaling (Shh) pathway - cell viability counter screen (AID 1259367). Note: nearly all actives have a fitted effect of over 55% in size. Note: potency is the fitted concentration of half-maximal effect. In outline:
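Using CellTiter-Fluor, viability of Gli1-Luc reporter 3T3 cells is read by fluorescence in the wells used for the Shh luciferase assay. Treatment lasts 23 hr with conditioned medium, then reagent 1 hr at 37C.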

Assay [6] in a line: qHTS assay to identify small molecule agonists of the sonic hedgehog signaling (Shh) pathway (AID 1259368; calls by dose curve;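 note: NIH/3T3-derived 3T3Gli1-Luc cells carrying a stable Gli1-driven firefly luciferase reporter; series mostly up to about 92 µM; nearly all actives have a fitted effect of over 15% in size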). In outline:
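3T3Gli1-Luc (NIH/3T3 clone, stable Gli1-Luc); 4 hr pre-incubation, then cpd in DMSO 24 hr, 37 C/5% CO2; luciferase reagent 30 min RT; luminescence.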

Assay [7] in a line: qHTS assay to identify small molecule agonists of the sonic hedgehog signaling (Shh) pathway - cell viability counter screen (AID 1259366). Note: nearly all actives have a fitted effect of over 50% in size. Note: potency is the fitted concentration of half-maximal effect. In outline: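 CellTiter-Fluor fluorescence read-out, 1 hr at 37C, added after 23hr compound exposure. Cells: 3T3 Gli1-Luc, an NIH/3T3 clone with stably integrated Gli1-Luc reporter, plated 4hr before compound.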
In assay [8] the target is Estrogen receptor (Homo sapiens) (UniProt P03372). As to the kind of experiment: qHTS assay to identify small molecule antagonists of the estrogen receptor alpha (ER-alpha) signaling pathway using the BG1 cell line in the presence of 0.1 nM 17-beta-estradiol (AID 1259244). Note: nearly all actives have a fitted effect of over 50% in size. An outline of the steps: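 Cells: VM7Luc4E2, endogenous ER-alpha, 4x ERE-luc stable. Pre-culture 5 d, phenol red-free, charcoal-stripped FBS. Plated 24 h, compound + E2 0.1 nM final, 22 h 37C/5% CO2. Readout ONE-Glo luminescence.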
Sequence of Estrogen receptor (Homo sapiens) (P03372 whole entry, looked up): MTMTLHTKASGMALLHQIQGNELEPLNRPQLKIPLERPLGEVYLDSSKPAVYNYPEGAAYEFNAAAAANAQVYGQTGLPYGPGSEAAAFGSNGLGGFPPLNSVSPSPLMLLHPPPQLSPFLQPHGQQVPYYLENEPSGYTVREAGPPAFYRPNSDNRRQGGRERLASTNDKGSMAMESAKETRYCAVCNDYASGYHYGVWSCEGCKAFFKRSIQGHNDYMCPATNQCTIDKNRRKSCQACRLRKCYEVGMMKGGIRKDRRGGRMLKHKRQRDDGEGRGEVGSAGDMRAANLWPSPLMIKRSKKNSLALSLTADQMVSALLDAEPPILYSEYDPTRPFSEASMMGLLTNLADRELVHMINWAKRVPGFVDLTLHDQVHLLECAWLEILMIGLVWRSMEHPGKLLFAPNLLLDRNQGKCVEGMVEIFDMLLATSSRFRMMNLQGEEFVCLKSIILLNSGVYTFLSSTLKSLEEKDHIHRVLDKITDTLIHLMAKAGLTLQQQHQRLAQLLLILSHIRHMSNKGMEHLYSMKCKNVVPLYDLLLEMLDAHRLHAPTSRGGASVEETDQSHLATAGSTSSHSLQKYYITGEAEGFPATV

The nature of assay [9]: qHTS assay to identify small molecule phospholipidosis (PLD) inducers (AID 1259344; active = well fitted curve in the direction sought with a large enough effect; an effect the other way counts as inactive or inconclusive). In outline: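 Fluorescent phospholipid staining (LipidTOX Red) measured by automated microscopy in fixed HepG2 cells after 24 h treatment; nuclei counterstained with Hoechst 33342; amiodarone as reference inducer.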

A number with no mark means an inactive call. Inconclusive results are not listed. Activity calls are given as the source filed them. Unless noted, calls come from the whole dose curve; as a rule, active = well fitted curve in the direction sought with a large enough effect in the repeat runs; inconclusive = weak or mixed curves; inactive = no such curve, though single readings can be large; an effect the other way counts as inactive or inconclusive.

Consider `CCC(Cl)CCC(Cl)C(Cl)CC(Cl)C(Cl)C(Cl)CCl` (centres undefined), for which the Potency entry in assay [1], in [2], in assay [3], in assay [4] and in assay [5] was “inactive” in each case. For the same molecule, the result in assay [6] was inactive.

`C=C1C(=C/C=C2\CCC[C@]3(C)[C@@H]([C@H](C)/C=C/[C@@H](O)C4CC4)CC[C@@H]23)C[C@@H](O)C[C@@H]1O`: the Potency result in assay [1], in assay [2], in assay [3], in assay [4] and in [5] was “inactive” in each case. Also, in assay [6], the molecule was classed as inactive.

On to `CCc1cc(C2=C(C(=O)O)N(c3ccccc3C(F)(F)F)S(=O)(=O)c3ccccc32)cc2c1OCO2`, for which the Potency entry in assay [1], in assay [2], in assay [3] and in assay [4] was “inactive” each time. The Potency in assay [7] and in [5] was 12.1 µM (active) each time. Further, the result in assay [6] was inactive.

`O=C1OC(=O)C2C3C=CC(C3)C12` (centres undefined): the Potency result in assay [1], in assay [2], in assay [3], in assay [4], in assay [7] and in assay [5] was “inactive” throughout. The molecule was called inactive in [6].

Consider `CC(C)OC(=O)C(C)N(C(=O)c1ccccc1)c1ccc(F)c(Cl)c1` (centres undefined), for which the Potency result in assay [1], in assay [2], in assay [3], in assay [4], in assay [7] and in [5] was “inactive” each time. In addition, the outcome in assay [6] was inactive.

Regarding `CCC(C)c1cc(C(C)(C)C)c(O)c(C(C)(C)C)c1` (centres undefined), the Potency result in assay [1], in assay [2], in [3], in assay [4] and in [5] was “inactive” each time. Further, the outcome in assay [6] was inactive.

On to `COS(=O)(=O)C(F)(F)F`, for which the Potency entry in assay [1], in [2], in assay [3] and in [4] was “inactive” each time. Moreover, the call in assay [6] was inactive.

Consider `C=CCOC(=O)CCC1CCCCC1`, for which the Potency result in assay [1], in assay [2], in assay [3], in assay [4], in [7] and in assay [5] was “inactive” each time. Moreover, the result in assay [6] was inactive.

Take `CCOC(=O)COC(=O)c1cc(Oc2ccc(C(F)(F)F)cc2Cl)ccc1[N+](=O)[O-]`: the Potency result in [1], in [2], in assay [3], in assay [4], in assay [7] and in assay [5] was “inactive” each time. The molecule was classed as inactive in assay [6].

On to `COc1cc(Cl)c(OC)cc1N`, for which the Potency result in assay [1], in assay [2], in assay [3], in [4], in [7] and in assay [5] was “inactive” each time. For the same molecule, the molecule was classed as inactive in assay [6].

Turning to `CCCCCCCCCCCCCCCCCCOS(=O)(=O)O`, the Potency entry in assay [1], in assay [2], in assay [3], in assay [4], in assay [7] and in [5] was “inactive” each time. For the same molecule, the result in [6] was inactive.

As for `CCC(C)O` (centres undefined), the Potency entry in assay [1], in [2], in assay [3], in assay [4], in assay [7] and in assay [5] was “inactive” in each case. For the same molecule, in assay [6], the molecule was classed as inactive.

As to `CCOC(=O)C(F)(F)F`, the Potency result in assay [1], in assay [2], in assay [3], in assay [4], in assay [7] and in assay [5] was “inactive” each time. Also, the call in assay [6] was inactive.

For the molecule `C1CCCNCCC1`, the Potency result in [1], in [2], in assay [3], in assay [4], in assay [7] and in assay [5] was “inactive” each time. For the same molecule, in assay [6], the result was inactive.

Consider `CC(C)(C)OCC1CO1` (centres undefined), for which the Potency result in assay [1], in assay [2], in assay [3], in [4], in assay [7] and in assay [5] was “inactive” in each case. Moreover, the call in [6] was inactive.

Consider `CC(C)O.CC(C)O.CCOC(=O)/C=C(\C)O.CCOC(=O)/C=C(\C)O.[Ti]`, for which the Potency entry in [1], in assay [2], in assay [3], in assay [4], in assay [7] and in assay [5] was “inactive” in each case. For the same molecule, in assay [6], the outcome was inactive.

For `CC(=O)[O][Al]`, the Potency entry in assay [1], in assay [2], in [3], in assay [4], in assay [7] and in assay [5] was “inactive” each time. Further, in assay [6], the molecule was called inactive.

For the molecule `CC(C)(O)c1ccc(CNC(=O)c2cccnc2Oc2ccc(F)cc2)cc1`, the Potency entry in assay [1], in assay [2], in assay [3], in [4], in [7] and in [5] was “inactive” each time. Further, the molecule was classed as inactive in assay [6].

As for `CCCCC(CC)CN1C(=O)C2C3C=CC(C3)C2C1=O` (centres undefined), the Potency result in [1], in [2], in assay [3], in assay [4] and in assay [7] was “inactive” throughout. In addition, the outcome in [6] was inactive.

On to `CCCCCCCCCCCCN1CCCCCC1=O`, for which the Potency result in assay [1], in assay [2], in assay [3], in [4], in assay [7] and in assay [5] was “inactive” in each case. Moreover, the molecule was classed as inactive in [6].

Regarding `C=CC(=O)OCCOc1ccccc1`, the Potency result in assay [1], in assay [2], in assay [3], in assay [4] and in assay [5] was “inactive” in each case. Further, the Potency in [7] was 68.5 µM (active). For the same molecule, the molecule was classed as inactive in [6].

`CC(C)=CCC/C(C)=C/CC/C(C)=C/CO`: the Potency result in [1], in assay [2], in [3], in assay [4], in [7] and in assay [5] was “inactive” in each case. Further, in assay [6], the molecule was classed as inactive.

As for `S=C([S-])NCCNC(=S)[S-].[Mn+2]`, the Potency result in [1], in [2], in assay [3], in assay [4] and in assay [5] was “inactive” throughout. The molecule was called inactive in assay [6].

In the case of `CCCCCCCC#N`, the Potency entry in assay [1], in [2], in [3], in assay [4] and in [7] was “inactive” throughout. In addition, the molecule was classed as inactive in assay [6].

With `COC(C)(C)CCO`, the Potency result in [1], in assay [2], in assay [3], in assay [4], in assay [7] and in assay [5] was “inactive” each time. Besides, the molecule was called inactive in assay [6].

In the case of `COCCCN1CCC(NC(=O)c2cc(Cl)c(N)c3c2OCC3)CC1`, the Potency entry in assay [1], in assay [2], in assay [3], in [4], in assay [7] and in [5] was “inactive” throughout. Also, the result in assay [6] was inactive.

With `Cc1ccccc1S(=O)(=O)O`, the Potency result in [1], in assay [2], in assay [3], in assay [4], in [7] and in assay [5] was “inactive” throughout. Also, the outcome in assay [6] was inactive.

Regarding `Cn1c(=O)cc(Oc2ccc(F)cc2F)c2cnc(NCC(C)(C)O)nc21`, the Potency entry in [1], in assay [2], in [3] and in [4] was “inactive” in each case. For the same molecule, in assay [6], the call was inactive.

`C[N+]1(CC2COC(c3ccccc3)(C3CCCCC3)O2)CCCCC1` (centres undefined): the Potency entry in assay [1], in assay [8], in assay [9], in assay [3], in [4] and in assay [7] was “inactive” throughout. The Potency entry in assay [5] was “inactive”. The call in assay [6] was inactive.

The record behind these values is PubChem BioAssay (Tox21).
